Inconclusive results are not listed. The source made the active and inactive calls. Unless noted, calls come from the whole dose curve; as a rule, active = well fitted inhibition curve with a large enough effect; inconclusive = small, poorly fitted or top-dose-only effect; inactive = no such curve, though single readings can be large or run the other way.
Assay: S16 Schwann cell PMP22 intronic element firefly luciferase assay (AID 624032); note: nearly all actives have a fitted effect of over 30% in size;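 for activity change, negative = inhibition: plate controls were DMSO for no effect and PTC124 positive control mean for full effect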
Conditions: S16 rat Schwann cells, PMP22 element FLuc, 24 h; series mostly up to 57.5 µM; activity change, negative = inhibition: at the top concentration
Outline: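 Luciferase reporter of PMP22 intronic-element expression in stably transfected S16 rat Schwann cells, read by ONE-Glo luminescence after 24 h compound exposure at 37 C. Activity scaled between DMSO (0%) and positive-control PTC124; concentration-effect curves quality-classified.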
Potency is the fitted concentration of half-maximal effect.

| Structure (SMILES) | Potency | activity change, negative = inhibition |
| --- | --- | --- |
| COC(=O)[C@H]1[C@H]2C[C@@H]3c4[nH]c5ccccc5c4CCN3C[C@H]2C[C@@H](OC(=O)c2cc(OC)c(OC)c(OC)c2)[C@@H]1OC | 0.907 µM (active) |  |
| CC(C)=O |  | -11.7% (inactive) |
| C[C@]12CCC(=O)C=C1CC[C@@H]1[C@@H]2[C@@H](O)C[C@@]2(C)[C@H]1CC[C@]2(O)C(=O)COP(=O)(O)O |  | 57.5% (inactive) |
| COC(=O)C1=C(C#N)NC(C)=C(C(=O)OC(C)C)C1c1cccc([N+](=O)[O-])c1 (stereo not given) | 16.1 µM (active) |  |
| Cc1cc(C(=O)NNCc2ccccc2)no1 |  | 24.1% [at 25.7 µM] (inactive) |
| NC(=O)c1ncn(C2OC(CO)C(O)C2O)n1 (stereo not given) |  | 14% (inactive) |
| O=C(O)CCC(=O)C(=O)O |  | 1.36% (inactive) |
| COC(=O)CCC(=O)CN |  | -19.1% (inactive) |
| COC(F)(F)C(Cl)Cl |  | 13.1% (inactive) |
| O=S(=O)(O)O |  | 1.73% (inactive) |
| CCCCCCCC(=O)O |  | 0.981% (inactive) |
| CCOC(C)=O |  | -5.46% (inactive) |
| CC(C)(C)NC(=O)[C@@H]1C[C@@H]2CCCC[C@@H]2CN1C[C@@H](O)[C@H](Cc1ccccc1)NC(=O)[C@H](CC(N)=O)NC(=O)c1ccc2ccccc2n1 | 12.8 µM (active) |  |
| CCCCCCOc1ccc(C(=N)N(CCCC)CCCC)c2ccccc12 | 22.8 µM (active) |  |

Assay: S16 Schwann cell PMP22 intronic element beta-lactamase assay (AID 624044; calls by dose curve; note: nearly all actives have a fitted effect of over 15% in size;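 for ratio activity, negative = inhibition: 0% = DMSO and -100% = potassium clavulanate positive control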)
Conditions: S16 rat Schwann cells, PMP22 element beta-lactamase FRET, 24 h; series mostly up to 38.3 µM; ratio activity, negative = inhibition: at the top concentration
Outline: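 Beta-lactamase reporter under a PMP22 intronic regulatory element in stable S16 rat Schwann cells; 24 h compound exposure. 460 nm blue signal normalized between DMSO (0%) and potassium clavulanate, with 535 nm FRET tracking viability; curves classed by r2 and response.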

| Structure (SMILES) | Potency | ratio activity, negative = inhibition |
| --- | --- | --- |
| COC(=O)[C@H]1[C@H]2C[C@@H]3c4[nH]c5ccccc5c4CCN3C[C@H]2C[C@@H](OC(=O)c2cc(OC)c(OC)c(OC)c2)[C@@H]1OC | 3.98 µM (active) |  |
| Cc1cc(C(=O)NNCc2ccccc2)no1 |  | 1.77% [at 17.1 µM] (inactive) |
| NC(=O)c1ncn(C2OC(CO)C(O)C2O)n1 (stereo not given) |  | -20% (inactive) |
| COC(F)(F)C(Cl)Cl |  | 0.38% (inactive) |
| O=S(=O)(O)O |  | -1.65% (inactive) |
| CCOC(C)=O |  | 0.295% (inactive) |

From PubChem BioAssay (NCATS)
